# Compound activity: PubChem, National Center for Advancing Translational Sciences (NCATS)
# ALDH1A1 inh: qHTS Assay for Inhibitors of Aldehyde Dehydrogenase 1 (ALDH1A1); Aldehyde dehydrogenase 1A1 (Homo sapiens), P00352; Purified ALDH1A1, NADH fluorescence, propionaldehyde substrate; Potency, µM (series often up to 75.3 µM), most hits filed as inhibitors; 7.3% of 220,000 active
# 12-hLO inh: qHTS Assay for Inhibitors of 12-hLO (12-human lipoxygenase) | Polyunsaturated fatty acid lipoxygenase ALOX12 (Homo sapiens), P18054 | purified 12-hLO, xylenol orange hydroperoxide absorbance | Potency, µM (top dose mostly 57.1 µM), hits mostly inhibitors | 0.12% of 150,000 active | AID 1452, 2008; active = well fitted inhibition curve with a large enough effect; inconclusive = small, poorly fitted or top-dose-only effect; note: nearly all actives have a fitted effect of over 55% in size
# Target sequence (P18054 whole entry, looked up): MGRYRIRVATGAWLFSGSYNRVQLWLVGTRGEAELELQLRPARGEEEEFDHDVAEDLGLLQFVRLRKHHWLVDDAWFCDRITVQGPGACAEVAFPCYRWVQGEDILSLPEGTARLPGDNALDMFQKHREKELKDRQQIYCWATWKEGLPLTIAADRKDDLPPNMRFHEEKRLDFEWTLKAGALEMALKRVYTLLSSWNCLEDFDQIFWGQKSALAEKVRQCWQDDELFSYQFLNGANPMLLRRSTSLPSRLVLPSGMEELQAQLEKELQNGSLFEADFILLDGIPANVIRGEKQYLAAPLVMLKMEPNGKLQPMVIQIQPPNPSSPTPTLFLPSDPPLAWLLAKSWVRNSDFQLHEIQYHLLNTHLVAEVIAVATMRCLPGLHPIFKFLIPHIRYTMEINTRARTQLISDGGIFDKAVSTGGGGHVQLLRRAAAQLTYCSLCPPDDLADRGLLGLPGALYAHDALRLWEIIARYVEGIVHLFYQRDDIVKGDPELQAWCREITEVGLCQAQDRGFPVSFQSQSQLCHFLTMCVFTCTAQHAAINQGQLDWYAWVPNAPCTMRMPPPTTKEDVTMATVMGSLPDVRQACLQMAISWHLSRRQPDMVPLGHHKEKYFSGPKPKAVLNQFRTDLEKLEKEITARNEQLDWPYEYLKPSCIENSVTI
#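 Hydroperoxide formation by human 12-lipoxygenase from 40 uM arachidonic acid was followed colorimetrically via ferric-xylenol orange complex, using the 573/405 nm absorbance ratio. Enzyme concentration was 150 nM, with 30 min reaction at room temperature.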
# LMNA splice mod: qHTS Assay for Modulators of Lamin A Splicing | HeLa LMNA splicing GFP/RFP minigene ratio, 48 h | Potency, µM (series often up to 46.1 µM), most hits filed as inhibitors | 0.01% of 200,000 active; active = well fitted inhibition curve with a large enough effect in the signal ratio, with a control signal flat, not every such curve was filed as active; inconclusive = small, poorly fitted or top-dose-only effect, or effect the other way, or a change in a side signal; the % refers to the signal ratio
#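 S3 HeLa cells stably expressing lamin A-EGFP splicing minigene plus DsRed2, 600 cells/well, 48 h compound exposure at 37C. Laser-scanning cytometry; analysed as GFP (500-530 nm)/RFP (575-640 nm) total intensity ratio; 0.5% DMSO vehicle.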
# PNC inhibitor: High Content Assay for Compounds that inhibit the Assembly of the Perinucleolar Compartment; AID 2417, 2010; PC3M PTB-GFP, PNC prevalence imaging, 16 h; hits give low values; 3.1% of 140,000 active; activity change (PNC), negative = inhibition, % at 10 µM;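 active = readout at or below -70, meaning at least 70% loss of cells showing the perinucleolar compartment, a nuclear body marking cancer cells; inconclusive = readout between -30 and a set limit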
#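 Compounds are pinned in duplicate onto adhered PC3M cells stably expressing GFP-tagged PTB and incubated 16 h at 37 C. Cells are then fixed, nuclei stained with Hoechst, and PNC-positive cells counted.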
# HPGD block: qHTS Assay for Inhibitors of HPGD (15-Hydroxyprostaglandin Dehydrogenase) | 15-hydroxyprostaglandin dehydrogenase [NAD(+)] (Homo sapiens), P15428 | purified HPGD, NADH fluorescence kinetic, PGE2 substrate | Potency, µM, most hits filed as inhibitors | AID 894, 2007 | 4.3% of 150,000 active
#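 NADH formation kinetics: reaction with 30 uM PGE2 and 1 mM NAD+ (final), 20 nM enzyme, Tris-HCl pH 8 with Tween 20, after 15 min compound preincubation at room temperature. Fluorescence change, last versus first of five reads.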
# A number is an active result; i = inactive; ? = inconclusive; nt = no result given; [ ] = another dose, or the depositor's remark. An excerpt weighted towards active compounds, which were near 10% of everything screened. Unless noted, calls come from the whole dose curve; as a rule, active = well fitted inhibition curve with a large enough effect (not every such curve was filed as active); inconclusive = small, poorly fitted or top-dose-only effect, or another doubt; inactive = no such curve, though single readings can be large or run the other way.
SMILES,ALDH1A1 inh,12-hLO inh,LMNA splice mod,PNC inhibitor,HPGD block
CCOc1ccc(C(=O)N(Cc2cc(OC)c(OC)c(OC)c2)c2ccccn2)cc1,nt,nt,i,nt,nt
COc1ccc2[nH]c(=S)[nH]c2c1,i,i,i,i,28µM
COc1cccc2oc(-c3ccc(O)cc3)cc(=O)c12,?,i,nt,nt,i
O=C(COC(=O)c1cnccn1)c1ccc(OC(=O)c2ccccc2)cc1,i,i,?,-126,i
COc1cc(/C=C(\C#N)C(=O)NC2CCCCC2)ccc1OCc1ccc(C(=O)O)cc1,14µM,nt,nt,nt,nt
O=C(COc1ccccc1O)N1CCN(C(=O)c2ccco2)CC1,i,i,i,i,i
COc1cccc(C(=O)N/N=C(\CC(C)C)c2ccccc2)c1,i,i,?,?,i
S=C(Nc1ccc(Oc2ccccc2)cc1)N1CCN(c2ccccn2)CC1,i,nt,?,nt,nt
CCCCN=Cc1c(C)[nH]n(-c2ccccc2)c1=S,28.2µM,nt,nt,nt,nt
O=C(COC(=O)c1ccccc1NC(=O)c1ccccc1)c1cccc([N+](=O)[O-])c1,i,i,i,i,i
CCOc1ncccc1C(=O)OCC(=O)c1cc(C)n(Cc2ccco2)c1C,i,i,i,i,i
Cc1ccc(C)c(S(=O)(=O)NCc2ccc(C(=O)N3CCCCCC3)cc2)c1,i,i,?,?,7.1µM
O=C(c1ccco1)N1CCN(CCCCOc2cccc3ccccc23)CC1,i,i,?,i,i
CCNc1ncc2nc(-c3ccc(OC)cc3)c(=O)n(Cc3cccc(OC)c3)c2n1,?,i,nt,nt,?
CCC(=O)NC(=S)Nc1ccc(NC(=S)NC(=O)c2ccccc2)cc1,25µM,nt,nt,nt,nt
N#C/C(=C1\C(=O)Nc2c(Cl)cc(Cl)cc21)c1nnc2n1CCCCC2,3.5µM,i,?,?,i
Cc1ccc(Cl)cc1N1C(=O)N(Cc2ccc(C#N)cc2)c2ccccc2S1(=O)=O,nt,nt,i,nt,nt
O=C(NC(=S)Nc1ccc(Cl)cc1)c1ccccc1,15µM,nt,nt,nt,nt
COc1ccc2sc(/C=C/c3ccccc3O)[n+](C)c2c1,i,nt,nt,nt,nt
Cc1ccc2ccccc2c1[N+](=O)[O-],i,i,nt,nt,i
CCOc1ccc(-n2c(C)nc3cc(C(=O)NCc4ccco4)ccc32)cc1,?,i,i,i,8.9µM
CCCCN(CCCC)C(=S)N/N=C/c1c(C)[nH]n(-c2ccccc2)c1=O,5.01µM,i,?,i,i
COC(=O)C1=CN(C)C=C(C(=O)OC)C1c1ccccc1Cl,?,i,i,-109,?
CCC1CN(C(=O)N2CCC(C(=O)Nc3cc(C)ccc3C)CC2)c2ccccc2O1 (configuration not stated),nt,nt,i,nt,nt
O=c1c(-c2cccc(Cl)c2)nc2cncnc2n1Cc1ccccc1Cl,i,i,nt,nt,i
SMILES,ALDH1A1 inh,12-hLO inh,LMNA splice mod,PNC inhibitor,HPGD block
O=C(O)CCCCCNC(=O)c1cccc(Br)c1,i,i,?,i,i
Cc1ccc(Cn2c(C)cc3c(c2=O)C(c2cccs2)C(C#N)=C(N)O3)cc1 (configuration not stated),i,i,i,?,i
C[N+](C)(CC#Cc1ccccc1)CC(=O)c1ccccc1,i,i,i,?,i
CCC(c1nnnn1Cc1ccccc1)N1CCN(C(=O)c2ccco2)CC1 (configuration not stated),6.3µM,i,i,?,i
Cc1ccc(C2(C)NC(=O)N(CC(=O)Nc3cccnc3Cl)C2=O)cc1 (configuration not stated),3.2µM,nt,nt,nt,nt
CSC(=NC#N)N1CCN(c2ccccn2)CC1,18µM,nt,nt,nt,nt
CCOc1cc(NC(=O)C2CCCO2)c(OCC)cc1NC(C)=O (configuration not stated),?,i,i,-94,i
Cc1ccc(NC(=O)CCC(=O)NNC(=O)c2cccs2)c(C)c1,i,i,i,i,i
